Consider five compounds from PubChem BioAssay.

The source made the active and inactive calls.

One assay deals with Albumin (Bos taurus) (UniProt P02769). The assay is described as follows: compounds binding labelled BSA control protein – biochemical, small-molecule microarray, Alexa647 label, 635/667 nm fluorescence, artefact control for SMM control protein annotation, profiling panel (AID 1118).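 Further: score merges 667 nm emission intensity and signal-to-noise per printed compound spot.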 The following applies: BSA-A647 binding, fluorescence 635 nm, higher = more signal.
Chain of Albumin (Bos taurus) (P02769 whole entry, looked up): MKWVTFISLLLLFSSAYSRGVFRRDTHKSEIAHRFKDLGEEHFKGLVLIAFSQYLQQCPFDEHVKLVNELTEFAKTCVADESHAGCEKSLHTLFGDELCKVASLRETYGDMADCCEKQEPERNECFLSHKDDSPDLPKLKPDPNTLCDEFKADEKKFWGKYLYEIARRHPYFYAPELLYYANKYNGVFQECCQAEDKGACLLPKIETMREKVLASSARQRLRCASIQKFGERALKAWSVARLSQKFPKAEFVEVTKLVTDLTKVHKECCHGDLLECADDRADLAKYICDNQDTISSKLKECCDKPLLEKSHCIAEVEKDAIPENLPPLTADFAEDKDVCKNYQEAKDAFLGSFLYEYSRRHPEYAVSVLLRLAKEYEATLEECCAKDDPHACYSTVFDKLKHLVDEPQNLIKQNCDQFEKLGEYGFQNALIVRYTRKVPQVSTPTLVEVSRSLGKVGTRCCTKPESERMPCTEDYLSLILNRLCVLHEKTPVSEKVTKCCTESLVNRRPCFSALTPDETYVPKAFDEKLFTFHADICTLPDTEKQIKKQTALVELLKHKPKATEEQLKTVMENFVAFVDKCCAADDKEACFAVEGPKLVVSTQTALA
Assay [1] in a line: probe aXIP binding to arrayed compounds – biochemical, NeuroSMM set, 635/667 nm fluorescence, primary screen (AID 1119).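 Further: probe is the protein aXip251-270 applied at 1 µg/mL to compound-printed slides; binding of probe to printed compounds measured as 667 nm fluorescence plus signal to noise.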 The note with it: small-molecule microarray, higher = more signal, called active from +8 up or from −8 down.
Assay [2] is described as follows: probe aNOTCH3 binding on compound microarray – biochemical, small-molecule microarray, 635/667 nm fluorescence, primary screen (AID 1120).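 Further: probe is a biotin-tagged antibody raised against NOTCH3 rather than NOTCH3 protein; score merges spot fluorescence near 667 nm with spot signal to noise.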 The note with it: higher = more signal.
A short description of assay [3]: probe aNOTCH2 binding on compound microarray – biochemical, small-molecule microarray, 635/667 nm fluorescence, primary screen (AID 1121).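 Further: score merges feature fluorescence read at 667 nm with its signal to noise.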 The note with it: higher = more signal.
For assay [4], the target named is Carbonic anhydrase 2 (Homo sapiens) (UniProt P00918). The experiment in a line: compounds binding carbonic anhydrase 2 – biochemical, small-molecule microarray, Alexa647-labelled CAII, profiling panel (AID 1122). The note with it: CAII-A647 binding fluorescence, higher = more signal.
Assay [5] can be described thus: COS7 lysate on small-molecule microarray, probe aHis, 635 nm (AID 1123).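 Further: z-score combines 667nm fluorescence intensity with signal-to-noise per printed compound spot.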 The note with it: COS7 cell lysate, fluorescence, higher = more signal.
A short description of assay [6]: probe aLAP1 signal on lysate-treated microarray – cell lysate, small-molecule microarray, COS7 lysate, primary screen (AID 1124).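 Further: lysate comes from COS7 cells expressing LAP1 and is applied at 0.3 µg/mL; score merges spot fluorescence near 667 nm with signal-to-noise over triplicate slides.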 The note with it: probe aLAP1, fluorescence, higher = more signal.
The next assay deals with Sam68 (KHDRBS1). The experiment in a line: compounds binding KHDRBS1 protein – biochemical, small-molecule microarray, 635 nm fluorescence, primary screen (AID 1125).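 Further: score merges 667 nm channel intensity with signal to noise over triplicate slides.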 The following applies: higher = more signal.
The subject of assay [7] is Chordin-like protein 2 (CHRDL2). The experiment in a line: compounds binding chordin-like 2 – biochemical, small-molecule microarray, 635 nm fluorescence, primary screen (AID 1126).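 Further: printed compound slides probed with Chrdl2 protein at 4 µg/mL for 1 h at 4 C; score merges 667 nm emission intensity with signal to noise over three replicate slides.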 The following applies: fluorescence 635 nm, higher = more signal.
In assay [8] the target is Concanavalin-A (Canavalia ensiformis) (UniProt P02866). The experiment in a line: compounds binding concanavalin A lectin – biochemical, small-molecule microarray, Alexa647 label, 635 nm, artefact control for SMM control protein annotation, primary screen (AID 1127).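 Further: z combines 667 nm emission intensity with signal-to-noise across three replicate slides.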 The following applies: ConA-A647 binding fluorescence, higher = more signal.
Chain of Concanavalin-A (Canavalia ensiformis) (P02866 whole entry, looked up): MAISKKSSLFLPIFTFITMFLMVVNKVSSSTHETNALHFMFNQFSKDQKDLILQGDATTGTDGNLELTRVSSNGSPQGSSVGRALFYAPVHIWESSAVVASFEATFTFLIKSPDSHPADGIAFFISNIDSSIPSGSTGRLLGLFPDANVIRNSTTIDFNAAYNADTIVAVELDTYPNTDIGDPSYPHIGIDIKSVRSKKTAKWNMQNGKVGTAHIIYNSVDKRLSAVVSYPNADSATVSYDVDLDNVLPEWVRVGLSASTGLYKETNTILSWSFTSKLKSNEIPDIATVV
Assay [9] in a line: compounds binding Alexa647 anti-His antibody – biochemical, small-molecule microarray, 635 nm fluorescence, artefact control for SMM control protein annotation, primary screen (AID 1128).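 Further: score merges feature fluorescence with signal-to-noise for each printed compound spot.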 The following applies: higher = more signal.
The test system of assay [10] is Human papillomavirus type 1a E7 protein (residues 1-88). The experiment in a line: HPV1a E7 small-molecule binders, primary screen, biochemical, small-molecule microarray, residues 1-88, 635 nm (AID 1129). The following applies: small-molecule microarray binding, fluorescence 635 nm; higher = more signal.
The target in assay [11] is Focal adhesion kinase 1 (Homo sapiens) (UniProt Q05397). The assay is described as follows: PTK2 protein binding on printed compound slides – biochemical, small-molecule microarray, 635/667 nm fluorescence, BSA, DTT, primary screen (AID 1130).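 Further: composite of spot emission at 667 nm and signal to noise over triplicate slides.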 The note with it: 635 nm fluorescence, higher = more signal.
Chain of Focal adhesion kinase 1 (Homo sapiens) (Q05397 whole entry, looked up): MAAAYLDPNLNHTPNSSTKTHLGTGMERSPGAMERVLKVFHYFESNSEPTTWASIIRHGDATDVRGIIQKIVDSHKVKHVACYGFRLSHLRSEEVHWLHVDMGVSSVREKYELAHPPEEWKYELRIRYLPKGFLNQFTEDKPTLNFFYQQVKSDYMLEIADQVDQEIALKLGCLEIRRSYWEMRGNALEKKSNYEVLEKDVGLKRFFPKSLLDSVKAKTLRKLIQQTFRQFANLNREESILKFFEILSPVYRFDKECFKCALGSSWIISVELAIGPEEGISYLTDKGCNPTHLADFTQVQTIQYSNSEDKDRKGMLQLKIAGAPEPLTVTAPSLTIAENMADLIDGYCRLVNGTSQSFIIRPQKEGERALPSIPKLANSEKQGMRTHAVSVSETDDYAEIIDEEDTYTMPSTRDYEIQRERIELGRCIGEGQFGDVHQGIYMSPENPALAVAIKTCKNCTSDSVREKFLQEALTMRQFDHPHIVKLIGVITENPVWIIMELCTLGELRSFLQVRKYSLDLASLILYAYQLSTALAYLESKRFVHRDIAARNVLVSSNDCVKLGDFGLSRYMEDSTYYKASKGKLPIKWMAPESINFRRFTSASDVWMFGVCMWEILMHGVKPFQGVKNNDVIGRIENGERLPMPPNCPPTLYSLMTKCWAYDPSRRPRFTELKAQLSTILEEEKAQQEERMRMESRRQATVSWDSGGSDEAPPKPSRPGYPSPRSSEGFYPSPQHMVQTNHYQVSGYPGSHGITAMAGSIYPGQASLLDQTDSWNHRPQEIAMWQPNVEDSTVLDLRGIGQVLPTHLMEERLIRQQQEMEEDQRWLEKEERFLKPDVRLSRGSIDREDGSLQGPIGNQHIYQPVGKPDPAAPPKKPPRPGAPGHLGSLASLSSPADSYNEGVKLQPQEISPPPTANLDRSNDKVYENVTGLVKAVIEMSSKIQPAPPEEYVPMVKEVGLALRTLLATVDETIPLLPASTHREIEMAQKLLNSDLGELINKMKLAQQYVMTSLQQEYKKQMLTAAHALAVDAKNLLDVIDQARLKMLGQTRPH
Assay [12] concerns Fibrinogen (Alexa647-labelled). The assay is described as follows: Alexa647-fibrinogen binding to printed small molecules – biochemical, small-molecule microarray, 635/667 nm fluorescence, artefact control for SMM control-protein annotation, profiling panel (AID 1131).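 Further: z-score merges 667 nm fluorescence with per-spot signal-to-noise over triplicate slides.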 The following applies: fibrinogen-A647 binding fluorescence, higher = more signal.
For assay [13], the target named is Follistatin (Homo sapiens) (UniProt P19883). The experiment in a line: FST protein binding to printed compounds – biochemical, small-molecule microarray, 635/667 nm fluorescence, primary screen (AID 1132). The note with it: 635 nm fluorescence, higher = more signal.
Chain of Follistatin (Homo sapiens) (P19883 whole entry, looked up): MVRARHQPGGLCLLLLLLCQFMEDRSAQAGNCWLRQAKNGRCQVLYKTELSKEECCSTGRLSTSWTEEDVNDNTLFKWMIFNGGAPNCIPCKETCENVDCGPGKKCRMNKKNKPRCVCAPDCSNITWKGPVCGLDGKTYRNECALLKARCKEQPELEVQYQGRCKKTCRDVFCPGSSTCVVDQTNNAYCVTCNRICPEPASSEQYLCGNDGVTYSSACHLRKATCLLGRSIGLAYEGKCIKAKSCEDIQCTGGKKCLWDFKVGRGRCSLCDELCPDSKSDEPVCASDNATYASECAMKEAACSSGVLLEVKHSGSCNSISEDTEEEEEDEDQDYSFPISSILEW
Assay [14] deals with Fibroblast growth factor 2 (Homo sapiens) (UniProt P09038). The experiment in a line: basic fibroblast growth factor binding to printed compounds – biochemical, small-molecule microarray, 635/667 nm fluorescence, primary screen (AID 1133). The following applies: FGF2, fluorescence 635/667, higher = more signal.
Chain of Fibroblast growth factor 2 (Homo sapiens) (P09038 whole entry, looked up): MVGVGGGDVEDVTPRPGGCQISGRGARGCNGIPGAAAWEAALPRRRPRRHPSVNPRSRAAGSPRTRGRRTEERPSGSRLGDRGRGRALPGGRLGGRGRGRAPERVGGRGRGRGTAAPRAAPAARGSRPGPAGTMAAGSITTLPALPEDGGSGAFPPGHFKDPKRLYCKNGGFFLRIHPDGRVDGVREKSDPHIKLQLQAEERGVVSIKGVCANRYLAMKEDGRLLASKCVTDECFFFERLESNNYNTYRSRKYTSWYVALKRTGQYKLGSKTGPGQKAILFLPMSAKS
Assay [15] is described as follows: JC-1 mitochondrial potential readout, lung cancer cells – cell-based, A549, JC-1 fluorescence, basal, 24 h, 100 nL, profiling panel (AID 1138).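 Further: A549 lung adenocarcinoma cells under basal conditions with no added stimulus; test concentration not given here.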 The note with it: higher = more signal.
For a further assay, the system named is Lefty1. The experiment in a line: Lefty1 protein binding to printed compounds – biochemical, small-molecule microarray, 635/667 nm fluorescence, primary screen (AID 1139). The note with it: fluorescence 635/667, higher = more signal.
Assay [16] has as its system wheat germ agglutinin (Triticum aestivum), Alexa647-labelled. The assay is described as follows: Alexa647-WGA lectin binding to printed small molecules – biochemical, small-molecule microarray, 635/667 nm fluorescence, artefact control for SMM control-protein annotation, profiling panel (AID 1140).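 Further: score merges 667 nm feature emission with signal to noise over triplicate slides.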 The note with it: WGA-A647 binding, 635 nm fluorescence, higher = more signal.

Assay [17] addresses Luciferin 4-monooxygenase (Photinus pyralis) (UniProt P08659). The experiment in a line: inhibition of purified Photinus pyralis luciferase – biochemical, luminescence, purified enzyme, 2006 set, primary screen (AID 1141).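 Further: cell-free assay with purified firefly luciferase at 100 ng per well in PBS; test concentration not given here.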 The following applies: purified firefly luciferase, SteadyGlo luminescence, 30 min; higher = more signal, called active from +8 up or from −8 down.

Chain of Luciferin 4-monooxygenase (Photinus pyralis) (P08659 whole entry, looked up): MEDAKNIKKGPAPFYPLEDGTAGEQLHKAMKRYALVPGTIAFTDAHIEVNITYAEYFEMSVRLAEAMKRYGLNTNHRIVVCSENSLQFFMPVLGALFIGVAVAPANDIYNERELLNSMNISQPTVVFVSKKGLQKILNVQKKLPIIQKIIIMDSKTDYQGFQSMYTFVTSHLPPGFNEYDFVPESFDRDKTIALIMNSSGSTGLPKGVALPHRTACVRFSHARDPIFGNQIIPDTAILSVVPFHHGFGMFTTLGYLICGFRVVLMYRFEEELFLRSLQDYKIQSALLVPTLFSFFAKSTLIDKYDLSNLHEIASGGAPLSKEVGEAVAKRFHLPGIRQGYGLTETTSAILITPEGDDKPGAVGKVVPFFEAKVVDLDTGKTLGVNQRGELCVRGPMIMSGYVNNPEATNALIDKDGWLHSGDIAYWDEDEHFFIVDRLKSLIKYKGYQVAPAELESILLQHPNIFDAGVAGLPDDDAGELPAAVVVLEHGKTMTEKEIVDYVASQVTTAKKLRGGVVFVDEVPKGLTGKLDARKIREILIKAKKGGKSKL

Consider `COC(=O)c1ccc([C@H](NC(=O)c2ccco2)[C@]2(C)C[C@H]2C2CCCCC2)cc1`, for which the composite z-score with Albumin (Bos taurus) is 0.678; in assay [2], 0.0179; in [3], -0.0391; in assay [4], -0.227; in assay [5] it was 1.43; in assay [6] it was -0.164. The composite z-score in the assay on Sam68 (KHDRBS1) is -0.552; in assay [7], -1.17; in assay [8], 0.208; in assay [9], -0.162; in assay [10], -0.678; in assay [11] it was -0.59. Besides, the composite z-score in assay [12] is -0.293; in [13], -0.633; in [14], -1.11; with Lefty1, -1.58; in assay [16], 0.638. Also, in [1], the composite Z-score is 0.0201 (inactive). The z-score was -0.573 in assay [15] and 1.34 (inactive) in [17].

Take `CC(C)C(=C=CC[C@H](O)c1cccc(OCCO)c1)C[C@H](O)c1cc(Cl)cc(Cl)c1O`: the composite z-score with Albumin (Bos taurus) is 0.773; in assay [2], 0.0916; in assay [3] it was -0.154; in [4] it was 0.374; in assay [5], 1.14; in [6], 0.0431. Also, the composite z-score was 0.801 in the assay on Sam68 (KHDRBS1); -0.331 in [7]; 0.943 in assay [8]; -0.397 in [9]; 0.637 in [10]; 0.295 in [11]. For the same compound, the composite z-score was 0.713 in assay [12]; 1.31 in assay [13]; 0.484 in assay [14]; 1.3 with Lefty1; 0.628 in [16]. Besides, the composite Z-score in assay [1] was -0.0673 (inactive). For the same compound, the values for the z-score in assay [15] and in assay [17] were 0.487 and -0.316 (inactive), respectively.

For `C[C@H]1NC(=O)[C@@]23C(=O)N[C@@H](Cc4ccccc4)C2[C@H](C)[C@@]2(C)O[C@H]2C3/C=C/C/C=C\CNC(=O)[C@H](Cc2ccccc2)NC1=O` (stereo not given in full), the composite z-score was -0.474 with Albumin (Bos taurus); -0.145 in assay [2]; -0.127 in assay [3]; 0.281 in [4]; 0.205 in [5]; 0.0898 in assay [6]. In addition, the composite z-score is 0.127 with Sam68 (KHDRBS1); 0.636 in [7]; 0.501 in assay [8]; 0.624 in assay [9]; -0.0861 in assay [10]; -0.219 in [11]. In addition, the composite z-score in [12] came to 0.617; in assay [13], 0.884; in [14] it was 0.811; in the assay with Lefty1, 0.942; in [16], 0.404. Also, the composite Z-score in [1] is -0.721 (inactive). The z-score in assay [15] is -0.0755; in assay [17], -0.203 (inactive).

Regarding `CN1C(=O)C2C=CC(C(O)C#Cc3ccccc3)N(Nc3ccccc3)C2C1=O` (stereo not given), the composite z-score came out at 1.03 in the assay with Albumin (Bos taurus); 0.405 in assay [2]; 0.0363 in assay [3]; 0.663 in assay [4]; 2.96 in assay [5]; 0.553 in [6]. For the same compound, the composite z-score with Sam68 (KHDRBS1) was 1.35; in assay [7], -0.0655; in [8] it was 1.09; in [9] it was 0.974; in assay [10] it was 1.24; in [11] it was 0.884. Further, the composite z-score in assay [12] is 0.985; in assay [13] it was 1.18; in assay [14], 0.101; with Lefty1, 0.473; in [16], 1.24. In addition, the composite Z-score in assay [1] was -0.0662 (inactive). Further, the z-score is 1.11 in [15] and -1.21 (inactive) in assay [17].

With `[N-]=[N+]=NCc1ccccc1C[C@]1(C(N)=O)N=C(c2ccc(OCCCO)cc2)O[C@H]1c1ccccc1`, the composite z-score with Albumin (Bos taurus) was 0.96; in assay [2], 0.073; in assay [3], -0.1; in assay [4] it was 0.82; in [5], 2.67; in assay [6], 0.525. The composite z-score in the assay on Sam68 (KHDRBS1) is 0.976; in [7], -1.03; in [8], 0.533; in assay [9], 0.409; in assay [10], 1.21; in assay [11], 0.196. Moreover, the composite z-score in assay [12] is 0.496; in assay [13], 1.31; in [14], -0.653; with Lefty1 it was -0.625; in assay [16] it was 1.14. For the same compound, in assay [1], the composite Z-score is -0.524 (inactive). Moreover, the z-score in assay [15] was 0.658; in assay [17], 0.856 (inactive).
